Over roughly 81,000 sequences, “one-hybrid fitness for binding parS DNA” has its median near -0.17; the highest 2% begin near 0.51. For the sample, the highest values were picked, then their nearest neighbours and some sequences at random.
B1: Caulobacter ParB omega fusion; a variant is named by its letters at X, in order, B8GW30 (parent)
chain: MESVVVGEPGMSEGRRGLGRGLSALLGEVDAAPAQAPGEQLGGSREAPIEILQRNPDQPRRTFREEDLEDLSNSIREKGVLQPILVRPSPDTAGEYQIVAGERAWRAAQRAGLKTVPIMVRELDDLAVLEIGIIENVQRADLNVLEEALSYKVLMEKFERTQENIAQTIGKSXSHVANXMRLLXLPDEVQSYLVSGELTAXHARAIAAAADPVALAKQIIEGGLSVRETEALARKAPNLSAGKSKGGRPPRVKDTDTQALESDLSSVLGLDVSIDHRGSTGTLTITYATLEQLDDLCNRLTRGI

Variants of: B1
Assay: one-hybrid fitness for binding parS DNA (scaled: cognate 1, non-cognate 0); higher = stronger binding
Conditions: with parS DNA site
Outline: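 The reporter was HIS3, with the binding site 19 bp from the promoter, in E. coli USO used for bacterial one-hybrid selection of Caulobacter ParB libraries with four specificity codons randomised. Growth was on M9 lacking histidine, with 0.1 mM IPTG and 5 mM 3-AT, for 48 hours at 37°C. Illumina sequencing covered plasmids before and after selection; three replicate libraries were pooled and variants with under 10 reads dropped. A fitness score is the log change in variant-to-wild-type read ratio, rescaled to the cognate and non-cognate references.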

| Variant | one-hybrid fitness for binding parS DNA |
| --- | --- |
| LDYT | ≤ 0.2 |
| HWFG | ≤ 0.2 |
| EKQG | ≤ 0.2 |
| CHLC | ≤ 0.2 |
| FSIV | ≤ 0.2 |
| ATPA | ≤ 0.2 |
| KWRR | ≤ 0.2 |
| QQPM | ≤ 0.2 |
| ALLC | ≤ 0.2 |
| TRRD | ≤ 0.2 |
| NQPG | ≤ 0.2 |
| PPRF | ≤ 0.2 |
| RILK | ≤ 0.2 |
| RILG | 0.993 |
| RILF | 0.269 |
| YPTC | ≤ 0.2 |
| MMSV | ≤ 0.2 |
| EQTA | ≤ 0.2 |
| ACKY | ≤ 0.2 |
| RNEI | ≤ 0.2 |
| RNED | ≤ 0.2 |
| RNEY | ≤ 0.2 |
| RNES | 0.776 |
| RNEH | ≤ 0.2 |
| RNEG | 0.677 |
| RNEN | ≤ 0.2 |

| Variant | one-hybrid fitness for binding parS DNA |
| --- | --- |
| RNEC | 0.613 |
| RNEP | ≤ 0.2 |
| FPSI | ≤ 0.2 |
| MKLG | ≤ 0.2 |
| VKMN | ≤ 0.2 |
| KPPS | ≤ 0.2 |
| RANK | ≤ 0.2 |
| RANC | 0.98 |
| RADF | ≤ 0.2 |
| RADQ | ≤ 0.2 |
| RANR | ≤ 0.2 |
| RADC | 0.856 |
| QRLS | ≤ 0.2 |
| RCPM | 0.203 |
| QMWS | ≤ 0.2 |
| SDGC | ≤ 0.2 |
| MATR | ≤ 0.2 |
| VQVL | ≤ 0.2 |
| PGTH | ≤ 0.2 |
| KCMT | ≤ 0.2 |
| GHPI | ≤ 0.2 |
| YKKF | ≤ 0.2 |
| RILN | 0.422 |
| RPLT | ≤ 0.2 |
| RCLT | 0.966 |
| RSLT | 0.846 |

| Variant | one-hybrid fitness for binding parS DNA |
| --- | --- |
| RMLP | ≤ 0.2 |
| RMLD | ≤ 0.2 |
| RSLH | 0.207 |
| RDLT | ≤ 0.2 |
| RMLT | 0.974 |
| RILD | ≤ 0.2 |
| RSLP | ≤ 0.2 |
| RILT | 0.89 |
| QFVS | ≤ 0.2 |
| EYRS | ≤ 0.2 |
| FKLR | ≤ 0.2 |
| GPRL | ≤ 0.2 |
| HRFW | ≤ 0.2 |
| QVAA | ≤ 0.2 |
| QNKG | ≤ 0.2 |
| GITA | ≤ 0.2 |
| YHLM | ≤ 0.2 |
| YQRH | ≤ 0.2 |
| STFL | ≤ 0.2 |
| RKSE | ≤ 0.2 |
| PSQM | ≤ 0.2 |
| HSHL | ≤ 0.2 |
| RHLN | 0.376 |
| RHLT | 0.834 |
| RTLT | 0.936 |
| RHLP | ≤ 0.2 |

| Variant | one-hybrid fitness for binding parS DNA |
| --- | --- |
| RTLK | ≤ 0.2 |
| RTLF | 0.267 |
| TKSI | ≤ 0.2 |
| DEMS | ≤ 0.2 |
| YRHE | ≤ 0.2 |
| PEDT | ≤ 0.2 |
| VYPT | ≤ 0.2 |
| RRGH | ≤ 0.2 |
| RRGD | ≤ 0.2 |
| RRGN | 0.777 |
| RCGN | 0.445 |
| RRGP | ≤ 0.2 |
| RRGS | 0.639 |
| WDVG | ≤ 0.2 |
| IHRW | ≤ 0.2 |
| RLDD | ≤ 0.2 |
| RLRG | 0.966 |
| RLNG | 1.01 |
| RLDG | 0.931 |
| RLDP | ≤ 0.2 |
| RLYH | 0.271 |
| RLNQ | ≤ 0.2 |
| RLYG | 1.03 |
| RLYP | ≤ 0.2 |
| RLRK | ≤ 0.2 |
| RLRD | ≤ 0.2 |

| Variant | one-hybrid fitness for binding parS DNA |
| --- | --- |
| RLNY | 0.495 |
| CISS | ≤ 0.2 |
| EWYV | ≤ 0.2 |
| QRYM | ≤ 0.2 |
| QVRQ | ≤ 0.2 |
| THSV | ≤ 0.2 |
| AQCS | ≤ 0.2 |
| NWKY | ≤ 0.2 |
| KFYT | ≤ 0.2 |
| RQMM | 0.33 |
| RQMS | 0.998 |
| RQMN | 0.423 |
| RQMT | 0.881 |
| RQMC | 0.945 |
| RQMY | 0.474 |
| RQMH | 0.292 |
| RQMG | 0.973 |
| RQMD | ≤ 0.2 |
| RQML | ≤ 0.2 |
| RQMP | ≤ 0.2 |
| RQMQ | ≤ 0.2 |
| DRVV | ≤ 0.2 |
| NSRG | ≤ 0.2 |
| SMFV | ≤ 0.2 |
| FLVT | ≤ 0.2 |
| RNLD | ≤ 0.2 |

| Variant | one-hybrid fitness for binding parS DNA |
| --- | --- |
| RNHH | ≤ 0.2 |
| RNHS | 0.911 |
| RNLN | 0.251 |
| RNPG | 0.433 |
| RNWN | ≤ 0.2 |
| RNIG | 0.597 |
| RNWP | ≤ 0.2 |
| RNIH | ≤ 0.2 |
| RNHP | ≤ 0.2 |
| RNLS | 0.895 |
| RNWS | 0.705 |
| MDVV | ≤ 0.2 |
| QCYT | ≤ 0.2 |
| GRNR | ≤ 0.2 |
| EQIG | ≤ 0.2 |
| FSEV | ≤ 0.2 |
| HKDS | ≤ 0.2 |
| YPGT | ≤ 0.2 |
| ADYG | ≤ 0.2 |
| CAGL | ≤ 0.2 |
| RNPS | 0.478 |
| RNQP | ≤ 0.2 |
| RNSN | 0.385 |
